Consider 12 compounds from PubChem BioAssay.

SMILES strings stand for the structures. Calls of active or inactive are those of the source.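 The calls were made as follows, unless noted: active = NADPH fluorescence slope more negative than the mean of all samples by about 3 SD, 99.7% confidence; inactive = the rest.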

Assay [1] can be described thus: inhibitors of TNFa-induced NFkB p65 translocation, primary screen, imaging, HUVEC, MLSMR starter and 10KST1 sets (AID 438;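 active = inhibition above 20% together with a positive visual image hit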;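 also: compound added about 3h40 before a 20 min TNFalpha stimulation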;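 as to inhibition: signal is the nuclear over cytoplasmic p65 intensity ratio per well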). The following applies: HUVEC TNFa-induced p65 nuclear translocation; cell count: measured here: nuclei count (cytotoxicity indicator), at 2.08 µM; inhibition: at 2 µM, stronger effect = higher value, 0% TNFa-plus-vehicle, 100% no-TNFa wells.
Assay [2] can be described thus: inhibitors of mutant huntingtin aggregation, primary screen, imaging, exon1htt(103Q)mCFP cells, high-content imaging (AID 483;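 active = visual image review flags a hit and inhibition of aggregation exceeds 20%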;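 also: compound exposure lasted 3 days before fixation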;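 as to nuclei count: percent of the per-plate median nuclei count of sample wells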). The following applies: exon1htt(103Q)mCFP cell line, aggregate imaging, at 2 µM; inhibition of aggregation: stronger effect = higher value; nuclei count: measured here: cell count, toxicity.
A short description of assay [3]: inhibitors of E-selectin induction by TNFa, primary screen, imaging, HUVEC, immunofluorescence, MLSMR starter and 10KST1 sets (AID 487;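 active = visually confirmed hit in the image check and inhibition above 20%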;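 as to inhibition: signal is fraction of cell area covered by stained E-selectin grains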;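 as to nuclei count: 100% = median nuclei count of all wells on the same plate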). The following applies: HUVEC TNFalpha-induced E-selectin immunofluorescence imaging, at 2 µM; inhibition: stronger effect = higher value; nuclei count: measured here: cell number, toxicity.
The target in assay [4] is Voltage-gated potassium channel subunit beta-2 (Rattus norvegicus) (UniProt P62483). As to the kind of experiment: KvBeta enzyme negative modulators, primary screen, biochemical, NADPH fluorescence (AID 622;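 active = fluorescence slope higher than the sample average by over 3 SD, cut at about -0.22 in these data, passing the limit was not always enough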;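 also: slope of raw intensity against log time taken from 70 to 1610 s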). The following applies: recombinant KvBeta, 4-cyanobenzaldehyde reduction, at 10 µM, stronger effect = higher value.
Chain of Voltage-gated potassium channel subunit beta-2 (Rattus norvegicus) (P62483 whole entry, looked up): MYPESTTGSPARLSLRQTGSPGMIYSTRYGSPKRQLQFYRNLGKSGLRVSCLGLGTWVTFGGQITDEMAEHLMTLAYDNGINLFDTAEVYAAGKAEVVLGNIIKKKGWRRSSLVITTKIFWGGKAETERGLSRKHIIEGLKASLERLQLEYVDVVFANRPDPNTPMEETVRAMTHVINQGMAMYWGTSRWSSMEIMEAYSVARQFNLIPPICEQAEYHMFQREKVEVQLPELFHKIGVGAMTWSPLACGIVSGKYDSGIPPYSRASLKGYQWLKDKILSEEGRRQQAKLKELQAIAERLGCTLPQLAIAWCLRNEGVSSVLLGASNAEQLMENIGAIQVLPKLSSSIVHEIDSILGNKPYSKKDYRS
Assay [5] has the same target. The assay can be described thus: KvBeta positive modulators, primary screen, biochemical, NADPH fluorescence (AID 623).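 Also: fluorescence intensity change per second fitted from 20 to 320 s.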 The note with it: Recombinant KvBeta, NADPH fluorescence decrease slope, 10 min; at 10 µM; stronger effect = lower value.
In assay [6] the target is Alpha-2C adrenergic receptor (Homo sapiens) (UniProt P18825). The assay can be described thus: modulators of alpha2C/GIRK thallium flux, primary screen, cell-based, HEK293 alpha2C/GIRK1/2 (AID 624;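 active = fluorescence slope after compound addition differing from the mean of all screened samples at 99.7% confidence, in either direction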;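 also: slope of fluorescence ratio to pre-addition baseline per second over 15 to 24 s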). The note with it: thallium flux BTC fluorescence, at 10 µM, actives lie on both sides.
Chain of Alpha-2C adrenergic receptor (Homo sapiens) (P18825 whole entry, looked up): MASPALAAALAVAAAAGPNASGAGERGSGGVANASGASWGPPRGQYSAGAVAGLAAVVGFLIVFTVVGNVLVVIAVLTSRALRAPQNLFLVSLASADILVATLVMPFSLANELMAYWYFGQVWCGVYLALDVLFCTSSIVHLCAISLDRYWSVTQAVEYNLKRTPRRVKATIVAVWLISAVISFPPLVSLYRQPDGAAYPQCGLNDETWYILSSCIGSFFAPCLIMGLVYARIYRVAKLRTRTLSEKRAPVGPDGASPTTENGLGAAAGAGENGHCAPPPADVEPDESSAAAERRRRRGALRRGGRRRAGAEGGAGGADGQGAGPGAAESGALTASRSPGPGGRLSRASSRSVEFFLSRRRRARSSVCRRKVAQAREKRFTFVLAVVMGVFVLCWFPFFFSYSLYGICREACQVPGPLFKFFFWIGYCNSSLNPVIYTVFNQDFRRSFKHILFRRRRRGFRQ
Assay [7] can be described thus: inhibitors of Sendai virus-induced IRF3 signaling, primary screen, TLR/RLR signaling modifier project, cell-based, Sendai virus stimulus, luciferase, 10K MLSCN set (AID 602276;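 active = inhibition at or above 50% at 10 µM; inactive = inhibition below 50%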;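 also: firefly luciferase from ISG56 promoter only with Renilla not read in this screen; 0% = Sendai virus plus DMSO and 100% = medium plus DMSO without virus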). The following applies: HEK293 RL24 IRF3 luciferase reporter, at 10 µM, stronger effect = higher value. (A reporter such as luciferase makes a cellular process visible.)
A short description of assay [8]: inhibitors of poly I:C-induced TLR3 signaling, primary screen, cell-based, poly I:C stimulus, luciferase, 10K MLSCN set (AID 602277;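 active = inhibition of the reporter signal at or above 50%; inactive = inhibition below 50%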). The note with it: HEK293-TLR3 RL24 IRF3 luciferase reporter, at 10 µM, stronger effect = higher value.

For `Cc1cc(NC(=O)CSc2nc(CCC3CCCC3)nc3ccccc23)no1`, the cell count in assay [1] is 400. The inhibition (commonly the change of the read-out against control, counted positive when it falls) in assay [1] was 3.5% (inactive); in assay [3], -41% (inactive); in assay [7], 8.39% (inactive); in assay [8], 27.2% (inactive). Moreover, in assay [2], the inhibition of aggregation is -13.6% (inactive). Also, the nuclei count is 113% in assay [2] and 90% in assay [3]. For the same compound, in assay [4], the fluorescence slope is -0.449 (inactive). Moreover, in assay [5], the NADPH fluorescence slope is 4e-06 (inactive). Further, in assay [6], the slope was 0.00867 (inactive).
For `CCCN1CC23C=CC(O2)C(C(=O)O)C3C1=O` (configuration not stated), in assay [1], the cell count is 833. In addition, the inhibition is -8.7% (inactive) in assay [1], -58.4% (inactive) in assay [3], 6.27% (inactive) in assay [7] and 15.9% (inactive) in assay [8]. Moreover, the inhibition of aggregation in assay [2] was -27.3% (inactive). The nuclei count is 109% in assay [2] and 124% in assay [3]. In assay [4], the fluorescence slope was -0.518 (inactive). For the same compound, the NADPH fluorescence slope in assay [5] is -8.6e-07 (inactive). Also, the slope in assay [6] was 0.00688 (inactive).
For `NS(=O)(=O)c1ccc(CCNC(=O)c2cccnc2)cc1`, the cell count in assay [1] worked out at 580. Also, the inhibition in assay [1] is -8.3% (inactive); in assay [3], -75.4% (inactive); in assay [7], 10.9% (inactive); in assay [8], 99.1% (active). The inhibition of aggregation in assay [2] was -11.5% (inactive). Also, the nuclei count was 105% in assay [2] and 107% in assay [3]. Also, in assay [4], the fluorescence slope was -0.276 (inactive). For the same compound, in assay [5], the NADPH fluorescence slope was -6.8e-05 (inactive). The slope in assay [6] is 0.00459 (inactive).
Regarding `Cn1c(COc2ccc(Cl)cc2)nnc1SCC(=O)NC1CCCCC1`, the cell count in assay [1] is 328. Besides, the inhibition in assay [1] was -1.3% (inactive); in assay [3] it was -90.6% (inactive); in assay [7], -9.58% (inactive); in assay [8] it was -7.85% (inactive). Further, in assay [2], the inhibition of aggregation was 19.6% (inactive). For the same compound, the results for the nuclei count in assay [2] and in assay [3] were 91.8% and 107%, respectively. The fluorescence slope in assay [4] is -0.545 (inactive). For the same compound, the NADPH fluorescence slope in assay [5] was -1.7e-05 (inactive). Moreover, the slope in assay [6] is 0.00395 (inactive).
On to `CCN(CC(=O)Nc1c(C(=O)OC)[nH]c2ccccc12)c1ccc2c(c1)OCO2`, for which the cell count in assay [1] worked out at 309. The inhibition in assay [1] is -2.1% (inactive); in assay [3] it was -53.3% (inactive); in assay [7], 20.2% (inactive); in assay [8] it was 8.63% (inactive). Further, in assay [2], the inhibition of aggregation is -25.6% (inactive). The results for the nuclei count in assay [2] and in assay [3] were 70.8% and 103%, respectively. Besides, in assay [4], the fluorescence slope is -0.376 (inactive). Besides, the NADPH fluorescence slope in assay [5] is -6.7e-05 (inactive). Also, the slope in assay [6] was 0.00578 (inactive).
Regarding `COCCn1c(SCC(=O)Nc2ccc3c(c2)OCCO3)nc2c(c1=O)SC(C)C2` (configuration not stated), the cell count in assay [1] is 715. The inhibition in assay [1] is -4.4% (inactive); in assay [3], -36.9% (inactive); in assay [7], -10.2% (inactive); in assay [8], -0.542% (inactive). Also, in assay [2], the inhibition of aggregation is -19.9% (inactive). Also, the nuclei count in assay [2] is 106%; in assay [3], 116%. For the same compound, in assay [4], the fluorescence slope was -0.413 (inactive). The NADPH fluorescence slope in assay [5] was 3.3e-05 (inactive). Also, in assay [6], the slope was 0.00496 (inactive).
Take `CCOC(=O)CC1=C(C(=O)OCC)C(c2ccc(C)o2)C(C#N)=C(N)O1` (configuration not stated): in assay [1], the cell count came to 339. Besides, the inhibition was -16.4% (inactive) in assay [1], -46.5% (inactive) in assay [3], 3.2% (inactive) in assay [7] and 8.99% (inactive) in assay [8]. In addition, the inhibition of aggregation in assay [2] was 15.3% (inactive). For the same compound, the nuclei count is 91.9% in assay [2] and 94.7% in assay [3]. The fluorescence slope in assay [4] is -0.625 (inactive). Also, the NADPH fluorescence slope in assay [5] is 3.1e-06 (inactive). The slope in assay [6] is 0.00603 (inactive).
On to `CCC(C)NC(=O)c1cc(CC(C)C)on1` (configuration not stated), for which the cell count in assay [1] came out at 880. Besides, the inhibition in assay [1] is 3.5% (inactive); in assay [3], -78.2% (inactive); in assay [7], -59.4% (inactive); in assay [8] it was -111% (inactive). Moreover, in assay [2], the inhibition of aggregation is 21.8% (inactive). Also, the nuclei count in assay [2] is 80.5%; in assay [3] it was 127%. Further, in assay [4], the fluorescence slope was -0.61 (inactive). Also, the NADPH fluorescence slope in assay [5] was -1.9e-05 (inactive). Besides, the slope in assay [6] is 0.00602 (inactive).
As to `CCN(C(=O)c1cc(Cl)ccc1OC)C1CCCCC1`, in assay [1], the cell count was found to be 303. In addition, the inhibition in assay [1] is 4.5% (inactive); in assay [3], 15.2% (inactive); in assay [7], 13.8% (inactive); in assay [8], 42% (inactive). For the same compound, in assay [2], the inhibition of aggregation was 8.5% (inactive). For the same compound, the nuclei count in assay [2] stood at 109%; in assay [3] it was 113%. Besides, the fluorescence slope in assay [4] is -0.429 (inactive). In assay [5], the NADPH fluorescence slope was -6.2e-05 (inactive). The slope in assay [6] is 0.00399 (inactive).
In the case of `CCOC(=O)C1=C(C)N=c2s/c(=C\c3cccn3C)c(=O)n2C1c1cccc(OC)c1OC` (configuration not stated), the cell count in assay [1] amounted to 342. Also, the inhibition is 4.5% (inactive) in assay [1], -38% (inactive) in assay [3], 15.4% (inactive) in assay [7] and 25.1% (inactive) in assay [8]. Besides, the inhibition of aggregation in assay [2] is 0.2% (inactive). Further, the nuclei count amounted to 98.8% in assay [2] and 102% in assay [3]. Besides, the fluorescence slope in assay [4] was -0.419 (inactive). In assay [5], the NADPH fluorescence slope is -8.6e-05 (inactive). Moreover, in assay [6], the slope is 0.0038 (inactive).
Consider `O=C(NCCCCNC(=O)c1cccnc1)c1cccnc1`, for which the cell count in assay [1] turned out to be 514. The inhibition was 10.1% (inactive) in assay [1], -31.4% (inactive) in assay [3], 13.9% (inactive) in assay [7] and 26.9% (inactive) in assay [8]. Also, in assay [2], the inhibition of aggregation is 8.2% (inactive). For the same compound, the results for the nuclei count in assay [2] and in assay [3] were 99.6% and 116%, respectively. The fluorescence slope in assay [4] is -0.64 (inactive). Also, the NADPH fluorescence slope in assay [5] is 3.6e-05 (inactive). Besides, in assay [6], the slope was 0.00666 (inactive).
As to `O=C(CSc1ncnc2c1oc1ccccc12)Nc1ccccc1F`, the cell count in assay [1] was determined as 613. The inhibition in assay [1] is -13.5% (inactive); in assay [3] it was -10.1% (inactive); in assay [7], 1.97% (inactive); in assay [8], 16.6% (inactive). The inhibition of aggregation in assay [2] was -13.9% (inactive). Also, the nuclei count stood at 107% in assay [2] and 116% in assay [3]. The fluorescence slope in assay [4] is -0.549 (inactive). The NADPH fluorescence slope in assay [5] is 3.9e-06 (inactive). Also, the slope in assay [6] is 0.00808 (inactive).
